NSD2 HMT inh – NSD2 histone methyltransferase inhibitors, primary screen, biochemical, AlphaScreen, single concentration, set 2 | Histone-lysine N-methyltransferase NSD2 (Homo sapiens), O96028 | NSD2 peptide methylation, 120 min | inhibition, % at 12.5 µM | 310,000 tested, 0.54% active | AID 743445, 2014; in the data active = inhibition above about 50%
ATG4B inh – ATG4B protease inhibitors, primary screen, biochemical, fluorescence, uHTS. inhibition, % at 8.33 µM. 340,000 tested, 0.51% active. ATG4B cleavage of LC3-PLA2, NBD-HPC fluorescence, 1 h. Cysteine protease ATG4B (Homo sapiens), Q9Y4P1; in the data active = inhibition above about 40%
Target sequence (Q9Y4P1 whole entry, looked up): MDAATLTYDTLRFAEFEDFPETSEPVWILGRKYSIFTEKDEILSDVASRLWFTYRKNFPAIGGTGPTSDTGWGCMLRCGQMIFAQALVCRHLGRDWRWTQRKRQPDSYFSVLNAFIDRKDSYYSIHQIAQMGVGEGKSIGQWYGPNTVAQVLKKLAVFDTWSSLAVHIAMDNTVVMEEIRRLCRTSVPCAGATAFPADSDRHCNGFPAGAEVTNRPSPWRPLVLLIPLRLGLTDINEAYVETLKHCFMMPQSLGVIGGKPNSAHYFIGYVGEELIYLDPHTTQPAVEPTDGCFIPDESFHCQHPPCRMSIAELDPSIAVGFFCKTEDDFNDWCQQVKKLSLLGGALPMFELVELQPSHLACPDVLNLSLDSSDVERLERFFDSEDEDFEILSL
Pemphigus Ab inh – inhibitors of pemphigus antibody binding to DSG3, primary screen, biochemical, bead-based, flow cytometry, scFv-GFP. Desmoglein-3 (Homo sapiens), P32926. DSG3-coupled beads, scFv-anti-DSG3-GFP binding; stronger effect = lower value. binding (percent of control), % at 10 µM. 310,000 tested, 0.48% active;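 active = binding more than 3 SD below its plate's average and above zero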;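 note: hits lower antibody fragment binding to DSG3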
Vif inh – HIV Vif self-association inhibitors, primary screen, imaging, HEK293T, single point; HEK293T cells, Vif self-association by quenched fluorescence, 24 h; inhibition, % at 7.49 µM; 340,000 tested, 0.35% active; AID 602346, 2012; in the data active = inhibition above about 50%, passing the limit was not always enough
CaV13 FRET inh – Primary screen for inhibitors of IQ motif and Ca2+-dependent inactivation inhibitor domain binding in CACNA1D, Förster resonance energy transfer in living cells, …. HEK cells, CFP/YFP FRET ICDI-IQ, plate reader, 10 min; percent FRET-ratio fall versus neutral wells. inhibition, % at 12.3 µM. 340,000 tested, 0.098% active;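 active = mean replicate inhibition of at least 30% and at least 1% of replicates passing that level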
Glyco luc inh – increase of ERlucT glycosylation luciferase signal, primary screen, N-linked glycosylation inhibitor project, D54 ERlucT cells, luminescence, set 2; 360,000 tested, 0.23% active; reporter increase, % at 12.5 µM; D54 ERlucT glycosylation luciferase reporter, 24 h; percent of 100 nM tunicamycin response;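 active = mean luciferase reporter signal, scaled so untreated is 0 and the glycosylation-blocking control 100, at or above a set limit in every replicate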;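 note: luciferase carries N-glycosylation sites so blocking glycosylation raises the light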
Alpha artifact – AlphaScreen signal interference with preloaded methylated product, dose response, artefact control for NSD2 inhibitor project, biochemical, cherry-picked samples; AlphaScreen artifact counterscreen, preloaded methylated H4 peptide; 1,500 tested, 9.4% active; shares compounds with NSD2 HMT inh; AID 1053174, 2014; AC35, µM (series often up to 10 µM); call rule not given here
Large screens that a line does not name were inactive (follow-up assays come after a bar, where shown). Shown are actives, neighbours in structure and some others; about 1.9% of the full set was active somewhere.

Cc1ccc(C)c(NC(=S)Nc2cccc3cnccc23)c1	NSD2 HMT inh 97.6 | Alpha artifact inactive
O=C(NCCCN1CCCC1=O)c1sc2ccccc2c1Cl	none (no result: CaV13 FRET inh)
COc1cc(OC)c([N+](=O)[O-])cc1/C=N/NC(=O)c1ccncc1	NSD2 HMT inh 81 | Alpha artifact inactive
COc1ccc(S(=O)(=O)N(C)C)cc1NC(=O)CN1CCN(C(=O)C2CC2)CC1	none
COc1ccc(C(c2c(C)n(C)n(-c3ccccc3)c2=O)c2c(C)n(C)n(-c3ccccc3)c2=O)cc1OC	none
OCC[C@@H]1C[C@@H](O)[C@H](O)[C@@]2(OCc3ccccc32)O1	none (no result: NSD2 HMT inh)
O=C(C[n+]1cccc(CNC(=O)c2ccc(OC(F)F)cc2)c1)c1ccccc1	none
CCOc1cc(NC2CS(=O)(=O)CC2O)c(OCC)cc1NC(=O)c1ccccc1 (stereo not drawn)	NSD2 HMT inh 60.5 (no result: CaV13 FRET inh) | Alpha artifact inactive
Clc1ccccc1Oc1cnc2ccccc2n1	none
O=C1C(NS(=O)(=O)c2ccc(Br)cc2)=C(N2CCCCC2)C(=O)c2ccccc21	NSD2 HMT inh 57.8 | Alpha artifact 2.35µM
N#C/C(=C\c1ccc(O)c(O)c1)C(=O)Nc1cccc2ncccc12	NSD2 HMT inh 115 | Alpha artifact 4.8µM
COC(=O)c1ccccc1-c1ccc(C(c2c(C)[nH][nH]c2=O)c2c(C)[nH][nH]c2=O)o1	NSD2 HMT inh 196, Glyco luc inh 29 | Alpha artifact inactive
O=c1c2ccc([N+](=O)[O-])cc2sn1-c1ccccc1	NSD2 HMT inh 59.2 (no result: ATG4B inh, Pemphigus Ab inh, Vif inh, CaV13 FRET inh, Glyco luc inh) | Alpha artifact inactive
Cc1cc2ccccn2c1C(=O)c1ccc([N+](=O)[O-])o1	NSD2 HMT inh 61.2, Glyco luc inh inconclusive | Alpha artifact inactive
Cc1cccc(N(CC(=O)NC(C)(C)C)C(=O)CS(=O)CC(=O)Nc2ccc3c(c2)OCO3)c1 (stereo not drawn)	NSD2 HMT inh 52 | Alpha artifact inactive
O=Cc1ccc(OC(=O)C2CC(=O)N(c3ccc(F)cc3)C2)cc1 (stereo not drawn)	NSD2 HMT inh 125 (no result: Pemphigus Ab inh) | Alpha artifact inactive
O=C(O)c1cccc(-n2cccc2/C=C2/NC(=O)N(c3ccc(Cl)cc3)C2=O)c1	NSD2 HMT inh 141, Pemphigus Ab inh 41 | Alpha artifact 2.1µM
CCCOc1ccccc1-c1nc2n[nH]nc2c(=O)[nH]1	none (no result: NSD2 HMT inh)
Cc1ccccc1N1CC(C(=O)Nc2ccc(S(=O)(=O)N3CCCCC3)cc2)CC1=O (stereo not drawn)	none (no result: Pemphigus Ab inh)
CCOC(=O)C(CCCP(=O)(c1ccccc1)c1ccccc1)(NC(C)=O)C(=O)OCC	NSD2 HMT inh 60 | Alpha artifact inactive
CCc1nc2ccc(C(=O)Nc3ccc(OC)c(OC)c3)cn2c1N(CCC(C)C)CCN(C)C	none (no result: ATG4B inh, Pemphigus Ab inh)
O=C(Nc1ccc(Cl)cc1C(=O)N1CCOCC1)c1ccco1	none (no result: Pemphigus Ab inh)
COc1ccc(NC(=S)Nc2nc(CC(=O)Nc3ccccc3OC)cs2)cc1	none
O=C(OCc1ccc([N+](=O)[O-])cc1)c1cc(=O)c2ccccc2o1	NSD2 HMT inh 115 (no result: Pemphigus Ab inh) | Alpha artifact inactive
COC(=O)COc1ccc(S(=O)(=O)NCC2CCCO2)cc1Cl (stereo not drawn)	NSD2 HMT inh 51 | Alpha artifact inactive
O=C1NC[C@H](Cc2ccc(O)cc2)N(C[C@@H]2CCCN2C[C@H](Cc2ccccc2)N2C[C@H](Cc3ccc(O)cc3)N(CCc3ccccc3)C(=O)C2=O)C1=O	none (no result: NSD2 HMT inh, ATG4B inh, Pemphigus Ab inh, Vif inh, Glyco luc inh)
Cc1ccc(Cl)cc1N1CCN(C(=O)c2ccc3nc[nH]c3c2)CC1	NSD2 HMT inh 51 | Alpha artifact inactive
Nc1nc(O)c(Sc2ccccc2[N+](=O)[O-])c(=O)[nH]1	NSD2 HMT inh 54 | Alpha artifact inactive
CCn1c(O)c(/C=N/n2cnnc2)sc1=S	NSD2 HMT inh 67 | Alpha artifact inactive
CSc1nsc(SCC(=O)Nc2cccc(C(=O)O)c2)n1	none
Cc1ccc(-n2nc(C(=O)NCc3ccc(C)o3)c3c4ccccc4n(C)c3c2=O)cc1	NSD2 HMT inh 53.2 | Alpha artifact inactive
CN1C(=O)/C(=C/c2ccc(-c3ccccc3[N+](=O)[O-])o2)SC1=Nc1ccc(Cl)c(C(=O)O)c1	NSD2 HMT inh 116.8 | Alpha artifact inactive
CC1C=CC(C)C(C(=O)c2ccccc2)C1C(=O)c1ccccc1 (stereo not drawn)	none (no result: ATG4B inh)
COc1ccc(N(CC(=O)NCCSc2ccccn2)S(C)(=O)=O)cc1	NSD2 HMT inh 127 | Alpha artifact inactive
CC(C)CCNC(=O)NC(=O)CN1C(=O)NC2(CCCCC2)C1=O	Vif inh inconclusive
CCCn1c(O)c(/C=C2\C=NN=C2c2ccccc2)sc1=S	none
COc1ccc(C2OC[C@H]3O[C@H](O)[C@H](NC(C)=O)[C@@H](O)[C@@H]3O2)cc1 (stereo partly drawn)	none
CNCCCC1c2ccccc2C=Cc2ccccc21	none (no result: NSD2 HMT inh)
COC(=O)c1cc2oc(C)cc2n1CC(=O)Nc1cc(C)cc(C)c1	none (no result: Pemphigus Ab inh)
CC[C@H](C)[C@@H](CNC)NC[C@@H](Cc1ccc(O)cc1)NCC(C)(C)C	none (no result: NSD2 HMT inh)
COc1ccccc1-c1csc(C(NC(C)=O)c2ccc(F)c(F)c2)n1 (stereo not drawn)	Glyco luc inh inconclusive (no result: ATG4B inh, Pemphigus Ab inh)
Cc1ccc(C(C[N+](=O)[O-])c2c(C)[nH]n(-c3ccccc3)c2=O)cc1 (stereo not drawn)	NSD2 HMT inh 102.9 | Alpha artifact inactive
CCOc1ccc(Nc2nc(N)c([N+](=O)[O-])c(NCc3ccccc3)n2)cc1	none
CC(=O)Nc1cccc(-c2cc(-c3c(Cl)cccc3Cl)no2)c1	none
CC(=O)c1ccc(S(=O)(=O)Nc2cccc(-n3cnnn3)c2)cc1	NSD2 HMT inh 115 (no result: Pemphigus Ab inh) | Alpha artifact inactive
NC(=O)c1ccccc1OCC(=O)O	none (no result: CaV13 FRET inh)
COCCn1c(=NC(=O)C2COc3ccccc3O2)sc2cc(S(N)(=O)=O)ccc21 (stereo not drawn)	none (no result: Vif inh)
CCOC(=O)c1c(C)n(CC)c2c1cc(O)c1ccccc12	none
COc1ccccc1NS(=O)(=O)c1cc(NC(=O)c2cc(F)c(F)c(F)c2F)ccc1N1CCOCC1	none
COC(=O)/C=C1\SC(=Nc2ccc(OC)cc2)NC1=O	none
CCOC(=S)SCC(=O)Nc1nccs1	none (no result: Pemphigus Ab inh)
C=CCn1c(NS(=O)(=O)c2ccccc2)c(S(=O)(=O)c2ccc(C)cc2)c2nc3ccccc3nc21	NSD2 HMT inh 115 | Alpha artifact inactive
CCCCc1nc2cc(C(=O)N3CCC(O)CC3)ccc2o1	NSD2 HMT inh 66.2 | Alpha artifact inactive
COc1cccc(-c2nn3c(-c4ccco4)nnc3s2)c1	NSD2 HMT inh 90 | Alpha artifact inactive
CC1NC(=O)NC1CCCCCC(=O)Nc1ccc(F)c(Cl)c1 (stereo not drawn)	NSD2 HMT inh 103 | Alpha artifact 3.8µM

Assay outcomes from PubChem BioAssay.
